Test results as given in the supplement of paper PMC12645437, “Orthogonal IMiD-Degron Pairs Induce Selective Protein Degradation in Cells” (ACS Chemical Biology, 2025).
The full ranking holds about 8,300 sequences; the median of “log2 fold change of degron read counts, EGFP-low vs EGFP+ sorted cells (limma voom), compound-induced degradation” is about -1.1, and the highest 2% start at about 3.2. This is one part of a sample in which the highest values are shown more often than they occur.

T1: CRBN, Q96SW2
T1 chain: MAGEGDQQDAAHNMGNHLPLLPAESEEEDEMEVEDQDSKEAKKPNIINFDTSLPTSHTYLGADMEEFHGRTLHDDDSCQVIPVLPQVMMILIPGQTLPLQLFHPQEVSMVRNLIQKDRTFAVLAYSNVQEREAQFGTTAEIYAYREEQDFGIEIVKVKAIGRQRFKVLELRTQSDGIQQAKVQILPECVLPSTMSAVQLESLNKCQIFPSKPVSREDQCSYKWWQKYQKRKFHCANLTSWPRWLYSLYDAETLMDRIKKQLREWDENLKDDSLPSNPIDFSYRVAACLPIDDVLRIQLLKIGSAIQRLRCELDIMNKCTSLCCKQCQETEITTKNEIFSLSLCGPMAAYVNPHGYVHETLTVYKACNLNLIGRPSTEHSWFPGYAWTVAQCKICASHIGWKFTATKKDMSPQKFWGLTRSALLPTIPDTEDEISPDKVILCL

B1: 46F_47I_49D_50I_52G_53A_54T_55F_67L_, Q9UKT9 (peptide)
chain: FICDICGATFTQKGNLLRHIKL
B2: 46F_47K_49E_50Q_52G_53A_54P_55F_67L_, Q9UKT9 (peptide)
chain: FKCEQCGAPFTQKGNLLRHIKL
B3: 46F_47V_49N_50I_52G_53A_54C_55F_67L_, Q9UKT9 (peptide)
chain: FVCNICGACFTQKGNLLRHIKL
B4: 46F_47F_49N_50Q_52G_53R_54T_55F_67L_, Q9UKT9 (peptide)
chain: FFCNQCGRTFTQKGNLLRHIKL
B5: 46F_47C_49S_50V_52G_53H_54K_55F_67L_, Q9UKT9 (peptide)
chain: FCCSVCGHKFTQKGNLLRHIKL
B6: 46F_47W_49E_50I_52G_53H_54I_55F_67L_, Q9UKT9 (peptide)
chain: FWCEICGHIFTQKGNLLRHIKL
B7: 46F_47I_49E_50I_52G_53R_54I_55F_67L_, Q9UKT9 (peptide)
chain: FICEICGRIFTQKGNLLRHIKL
B8: 46F_47L_49E_50I_52G_53R_54A_55F_67L_, Q9UKT9 (peptide)
chain: FLCEICGRAFTQKGNLLRHIKL
B9: 46L_47R_49E_50I_52G_53F_54I_55C_67L_, Q9UKT9 (peptide)
chain: LRCEICGFICTQKGNLLRHIKL
B10: 46F_47V_49E_50I_52G_53R_54R_55F_67L_, Q9UKT9 (peptide)
chain: FVCEICGRRFTQKGNLLRHIKL
B11: 46L_47W_49P_50I_52G_53F_54I_55C_67L_, Q9UKT9 (peptide)
chain: LWCPICGFICTQKGNLLRHIKL
B12: 46F_47N_49E_50Q_52G_53A_54Q_55F_67L_, Q9UKT9 (peptide)
chain: FNCEQCGAQFTQKGNLLRHIKL
B13: 46L_47T_49N_50Q_52G_53F_54M_55C_67L_, Q9UKT9 (peptide)
chain: LTCNQCGFMCTQKGNLLRHIKL
B14: 46F_47F_49N_50Q_52G_53A_54K_55F_67L_, Q9UKT9 (peptide)
chain: FFCNQCGAKFTQKGNLLRHIKL
B15: 46F_47D_49N_50V_52G_53A_54P_55F_67L_, Q9UKT9 (peptide)
chain: FDCNVCGAPFTQKGNLLRHIKL
B16: 46L_47D_49E_50I_52G_53F_54R_55C_67L_, Q9UKT9 (peptide)
chain: LDCEICGFRCTQKGNLLRHIKL
B17: 46L_47Y_49E_50I_52G_53F_54R_55C_67L_, Q9UKT9 (peptide)
chain: LYCEICGFRCTQKGNLLRHIKL
B18: 46L_47V_49E_50I_52G_53F_54R_55C_67L_, Q9UKT9 (peptide)
chain: LVCEICGFRCTQKGNLLRHIKL
B19: 46L_47S_49E_50I_52G_53F_54R_55C_67L_, Q9UKT9 (peptide)
chain: LSCEICGFRCTQKGNLLRHIKL
B20: 46L_47M_49E_50I_52G_53F_54R_55C_67L_, Q9UKT9 (peptide)
chain: LMCEICGFRCTQKGNLLRHIKL
B21: 46L_47T_49E_50I_52G_53F_54R_55C_67L_, Q9UKT9 (peptide)
chain: LTCEICGFRCTQKGNLLRHIKL
B22: 46L_47C_49E_50I_52G_53F_54R_55C_67L_, Q9UKT9 (peptide)
chain: LCCEICGFRCTQKGNLLRHIKL
B23: 46L_47H_49E_50I_52G_53F_54R_55C_67L_, Q9UKT9 (peptide)
chain: LHCEICGFRCTQKGNLLRHIKL
B24: 46L_47G_49E_50I_52G_53F_54R_55C_67L_, Q9UKT9 (peptide)
chain: LGCEICGFRCTQKGNLLRHIKL
B25: 46L_47W_49E_50I_52G_53F_54R_55C_67L_, Q9UKT9 (peptide)
chain: LWCEICGFRCTQKGNLLRHIKL
B26: 46L_47N_49E_50I_52G_53F_54R_55C_67L_, Q9UKT9 (peptide)
chain: LNCEICGFRCTQKGNLLRHIKL
B27: 46L_47A_49E_50I_52G_53F_54R_55C_67L_, Q9UKT9 (peptide)
chain: LACEICGFRCTQKGNLLRHIKL

Target: T1, CRBN, Q96SW2
Test: log2 fold change of degron read counts, EGFP-low vs EGFP+ sorted cells (limma voom), compound-induced degradation; higher = more compound-induced degradation of the degron-EGFP fusion; degrons are variants of IKZF1/3 zinc finger 2; compound dose not given here
Settings: Jurkat, 18 h
[1] = compound: compound 19 (5-tert-butyl-thalidomide)
[2] = compound: compound 22 (5-morpholino-thalidomide)
[3] = compound: compound 33 (diphenyl IMiD analogue)
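Note: pooled lentiviral library of zinc finger degron-EGFP fusions in mCherry-positive Jurkat cells, FACS-sorted after compound exposure, with degron abundance counted by next-generation sequencing.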

Row | Sequence | log2 fold change of degron read counts [1] | log2 fold change of degron read counts [2] | log2 fold change of degron read counts [3] | log2 fold change of degron read counts (compound: thalidomide)
1 | B1 | -1.39 | 0.332 | 0.735 | -0.113
2 | B2 | -1.28 | -2.18 | -2.55 | -1.19
3 | B3 | -1.18 | 0.539 | 1.63 | 1.37
4 | B4 | -2.31 | -2.17 | -2.54 | -2.59
5 | B5 | -2 | -2.26 | -2.77 | -2.04
6 | B6 | -0.453 | -0.795 | -0.246 | -0.951
7 | B7 | -1.03 | -1.63 | 0.139 | -0.162
8 | B8 | -1.9 | -2.56 | -1.36 | -1.22
9 | B9 | -0.547 | -1.4 | 0.271 | 0.795
10 | B10 | -1.38 | -0.295 | -0.924 | 1.44
11 | B11 | 2.27 | 2.7 | 2.35 | 1.24
12 | B12 | -1.51 | -2.31 | -2.13 | -2.22
13 | B13 | -2.05 | -1.99 | -2.04 | -1.23
14 | B14 | -0.805 | -0.929 | -1.59 | -1.91
15 | B15 | -1.08 | -1.02 | -1.22 | -0.873
16 | B16 | 0.949 | -0.499 | -0.616 | 0.426
17 | B17 | 3.55 | 3.9 | 2.17 | 1.9
18 | B18 | 2.5 | 2.55 | 1.39 | 3.28
19 | B19 | 2.82 | 2.76 | 0.517 | 1.83
20 | B20 | 0.992 | 0.81 | 2.15 | 2.41
21 | B21 | 1.66 | 2.1 | 1.15 | 2.73
22 | B22 | 2.36 | 2.33 | 1.37 | 2.65
23 | B23 | 2.71 | 2.4 | 1.3 | 1.88
24 | B24 | 2.14 | 1.52 | -0.383 | 0.468
25 | B25 | 3.39 | 3.5 | 2.48 | 1.8
26 | B26 | 1.31 | 0.0636 | -0.877 | 0.378
27 | B27 | 3.5 | 2.79 | 0.159 | 1.41
